According to PubChem BioAssay (NCATS):
Records with an inconclusive call do not appear. Values without a mark were called inactive. The call rests on the fitted dose curve; in most records, active means well fitted cell-killing curve with a large enough effect; inconclusive means small, poorly fitted or top-dose-only effect, or effect the other way; inactive means flat fitted curve, though single readings scatter. Where a SMILES comes first, the peptide text is derived from it. Bridges are numbered along the chain shown (N, C = ends). [ ]: non-standard residue; d: D form. hArg = N=C(N)NCCCC[C@H](N)C(=O)O; Mpa = O=C(O)CCS

test: S16 Schwann cell viability assay (CellTiter-Glo assay) (AID 624031); conditions: S16 rat Schwann cells viability, 24 h; series mostly up to 57.5 µM; activity change, negative = cytotoxicity: at the top concentration;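 further: cellular ATP luminescence as a viability measure; nearly all actives have a fitted effect of over 70% in size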
Source text: Charcot-Marie-Tooth-Association [CMTA]
National Center for Advancing Translational Sciences [NCATS]
Charcot-Marie-Tooth (CMT) disease was first characterized by Jean-Martin Charcot and Pierre Marie in France and, independently, by Howard Henry Tooth in England in 1886. CMT is one of the most common inherited neurological diseases, affecting approximately 1 in 2,500 Americans. […] The most prevalent type of CMT is known as CMT1A and caused by a duplication of the PMP22 gene which leads to over-expression of this protein. PMP22 is a glycosylated intrinsic membrane protein accounting for 2-5% of the myelin protein content, and its over-expression results in demyelination and subsequently axonal loss.
A pair of cellular transcription-based assays was developed in the S16 rat Schwann cell lines (Hai, M., et al., 2002) stably transfected with orthogonal reporters - firefly luciferase (Fluc) and beta-lactamase (beta-Lac) - whose expression is driven by an intronic regulatory element of the PMP22 gene (Jones, E.A., et al., 2011) to recapitulate endogenous expression of PMP22. A comprehensive library of approved drugs, the NCGC Pharmaceutical Collection (Huang, R., et al., 2011), was screened in the cross-validating platform of the orthogonal reporter assays to identify drug modulators inhibitory towards PMP22 expression.
A set of counter-screens was devised to address non-specific activity of the library. An ATP-dependent CellTiter-Glo assay (developed by Promega Corp) was utilized to control cell viability. In addition, biochemical Fluc enzyme assay was performed to assess direct inhibition of the Fluc enzymatic activity.
Hai, M., Muja, N., DeVries, G.H., Quarles, R.H. and Patel, P.I. Comparative analysis of Schwann cell lines as model systems for myelin gene transcription studies. J Neurosci Res, 2002. 69(4): pp 497-508
Huang, R., Southall, N., Wang, Y., Yasgar A., Shinn P., Jadhav, A. , Nguyen, D.-T. and Austin, C.P., The NCGC pharmaceutical collection: a comprehensive resource of clinically approved drugs enabling repurposing and chemical genomics. Sci Transl Med, 2011. 3(80): p. 80ps16.
Native S16 cells were seeded in white solid-bottom 1536 well plates at between 500-750 cells/6uL in DMEM medium containing 10% FBS, w/o phenol red. After overnight incubation at 37 degree Celsius/5% C02, 23 nL of compounds or DMSO were delivered to each well using a pin tool, followed by 24h-incubation at 37 degree Celsius/5% C02. Then one volume of CellTiter-Glo assay reagent (Promega) was added to each well for cell viability measured by a ViewLux plate reader (PerkinElmer). The % activity was determined by normalizing to the average readings from wells containing no cells relative to DMSO-treated cells (0% Activity). The concentration-effect curves were then classified based on curve quality (r2), response magnitude and degree of measured activity.

Structure (SMILES)	activity change, negative = cytotoxicity
C[C@@H]1CCC[C@H](C)N1	2.35% [at 25.7 µM]
Cc1c(NC(=O)c2cccnc2)c(=O)n(-c2ccccc2)n1C	18.5% [at 25.7 µM]
Cn1c([N+](=O)[O-])cnc1COC(N)=O	8.63%
Cc1cc(O)cc(C)c1Cl	-1.01%
NC(=O)[C@@H]1CSSCCC(=O)N[C@@H](CCCCN=C(N)N)C(=O)NCC(=O)N[C@@H](CC(=O)O)C(=O)N[C@@H](Cc2c[nH]c3ccccc23)C(=O)N2CCC[C@H]2C(=O)N1 ([Mpa][hArg]GDWPC-NH2; disulfide 1-7)	-11.8%
CC(=O)N(CC(O)CO)c1c(I)c(C(=O)NCC(O)CO)c(I)c(C(=O)NCC(O)CO)c1I (stereo not given)	4.66%
NNC(=O)CP(=O)(c1ccccc1)c1ccccc1	-5.94%
CN1C(C)(C)CCCC1(C)C	8.55%
CCN(CC)CCOC(=O)C(c1ccccc1)c1ccccc1	2.63%
COc1ccc2cc(CCC(C)=O)ccc2c1	4.65% [at 25.7 µM]
O=C(NCN1CCOCC1)c1cnccn1	-9.17%
Cc1cccc(Nc2ccccc2C(=O)O)c1C	-1.5%
CCOC(=O)c1cccnc1	0.786%
NCC1CCC(C(=O)Oc2ccc(CCC(=O)O)cc2)CC1 (stereo not given)	-10.4%
Nc1ccc(C(=O)Oc2ccccc2)c(O)c1	-12%
Cc1ccccc1N=Nc1ccc(N=Nc2c(O)ccc3ccccc23)c(C)c1	-1.48%
Cc1ccc(C(C)C)c(O)c1	20.3%
Nc1ncnc(Nc2ccccc2)n1	8.13%
O=C1c2ccccc2C(=O)C1c1ccc(Br)cc1	-2.95%
CC(=O)Oc1cccc(C)c1	-5.05%

Structure (SMILES)	activity change, negative = cytotoxicity
O=C(O)CCCc1ccccc1	6.39%
CCc1cccc(CC)c1NC(=O)CN(CC(=O)O)CC(=O)O	13.9% [at 25.7 µM]
CCCC(O)C(CC)CO (stereo not given)	5.3%
O=C(CCBr)N1CCN(C(=O)CCBr)CC1	-1.07%
COC(=O)c1cccnc1	3.18%
CC(C)C[C@@H](N)C(=O)O	4.71%
Cc1c(C)c2c(c(C)c1OC(=O)c1cccnc1)CC[C@@](C)(CCC[C@H](C)CCC[C@H](C)CCCC(C)C)O2	8.63%
CC(C)CCCC(C)CCCC(C)CCCCC(C)CCCC(C)CCCC(C)C (stereo not given)	-5.31%
C=CCNC(N)=S	2.44%
Nc1c2c(nc3c1CCC3)CCCC2	-8.84%
O=C(OOC(=O)c1ccccc1)c1ccccc1	-1.97%
NC(=O)CC[C@@H](N)C(=O)O	8.31%
Cc1cccc(C)c1NC(=O)CC12CCCN1CCC2	1.62%
COc1ccc(O)cc1	0%
Cc1c(NC(C)C)c(=O)n(-c2ccccc2)n1C	1.16%
CCCCCCCC(=O)OCC(COC(=O)CCCCCCC)OC(=O)CCCCCCC	1.12%
NS(=O)(=O)c1cc(-c2nn[nH]n2)c(NCc2cccs2)cc1Cl	-5.69%
CC(C)=CCC/C(C)=C/CO	-2.88%
CC(C)(C)C(=O)OCOC(=O)[C@@H]1N2C(=O)[C@@H](NC(=O)[C@H](N)c3ccccc3)[C@H]2SC1(C)C	1.51% [at 25.7 µM]
CC[N+](C)(CC)CCOC(=O)C1c2ccccc2Oc2ccccc21	-4.75%
